Screening results from PubChem BioAssay.
sEH inh: blocks human soluble epoxide hydrolase activity; P34913; recombinant human sEH enzymatic activity assay; inhibition, % at 2 µM; hit rate 0.34% among 91,000; AID 707; in the data active = inhibition above about 80%
Target sequence (P34913 whole entry, looked up): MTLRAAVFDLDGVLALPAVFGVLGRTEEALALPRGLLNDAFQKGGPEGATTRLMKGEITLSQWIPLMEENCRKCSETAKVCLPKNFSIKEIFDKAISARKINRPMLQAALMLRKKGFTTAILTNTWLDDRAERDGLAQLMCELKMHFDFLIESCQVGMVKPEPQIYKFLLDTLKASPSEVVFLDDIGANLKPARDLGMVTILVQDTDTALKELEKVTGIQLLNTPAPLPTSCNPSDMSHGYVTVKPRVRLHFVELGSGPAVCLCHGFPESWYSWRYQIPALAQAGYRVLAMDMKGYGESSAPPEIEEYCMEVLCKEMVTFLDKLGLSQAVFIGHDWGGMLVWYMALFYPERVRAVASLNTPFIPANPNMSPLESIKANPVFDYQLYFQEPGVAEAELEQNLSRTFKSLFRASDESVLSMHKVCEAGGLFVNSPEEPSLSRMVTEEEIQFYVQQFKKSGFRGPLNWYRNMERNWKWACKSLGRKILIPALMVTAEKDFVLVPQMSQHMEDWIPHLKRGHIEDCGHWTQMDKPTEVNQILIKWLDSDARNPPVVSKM
SDO1 yeast rescue: compounds rescuing growth of sdo1-depleted yeast, bone marrow failure model; S. cerevisiae sdo1-depleted JHY4D growth rescue, OD600 30 h; active compounds read high; pdr5 snq2 efflux-pump mutant strain; z-score at 10 µM; hit rate 0.21% among 140,000; AID 817;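 active = z-score above 3 at both the 24 hr and the 30 hr optical density reads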
sEH act: increases human soluble epoxide hydrolase activity; P34913; purified human sEH enzymatic activity, activator screen; activation, % at 2 µM; hit rate 0.04% among 91,000; AID 717; in the data active = activation above about 37%
Measles CPE: protection of cells from measles virus; Measles virus-infected cells, CPE protection, absorbance; protection (pct of control), % at 4 µM; hit rate 1.5% among 140,000; AID 841; in the data active = protection mostly above about 24%, no sharp cut-off; inactive = mostly below about 26%
A number is an active result; i = inactive; nt = no result given. Sampled rows, rich in hits. Any-hit rate of the full collection: about 1.9%.

SMILES | sEH inh | SDO1 yeast rescue | sEH act | Measles CPE
O=C(NCCC(c1ccccc1)c1ccccc1)c1ccc(Br)o1 | 97 | i | i | i
O=c1c2ccccc2nc(SCc2cc(F)ccc2F)n1C1CCCC1 | i | i | i | 31
Cn1cc(SCC(N)=O)c2ccccc21 | i | i | i | i
COc1ccc(CCn2c(-c3ccco3)nc3ccccc3c2=O)cc1OC | i | i | i | i
O=C(c1cccc(COc2cccc3ccccc23)c1)N1CCCC1 | i | i | i | i
NC(=O)NCCC1=CCCCC1 | i | i | i | i
CNc1oc(-c2cccc3ccccc23)nc1C#N | i | i | i | i
Cc1cccc(N2CCN(C(=O)Cn3cccc3C(=O)c3ccccc3)CC2)c1C | i | i | i | i
CCOc1cc(-c2nn3cnnc3s2)cc(OCC)c1OCC | i | i | i | i
Clc1ccc(-n2nnnc2-c2ccccc2)cc1Cl | nt | i | nt | i
COc1ccc(Cn2c(O)c(C=Nc3ccc(OC)cc3)c3ccccc3c2=O)cc1 | nt | i | nt | i
CCC1CCCCN1CCn1c(=S)[nH]c2cc(OC)c(OC)cc2c1=O (configuration not stated) | i | i | i | i
CCP(=O)(CC)C(C)(C)CP(=O)(c1ccccc1)c1ccccc1 | i | i | i | i
O=C(CSc1nc2ccccc2o1)Nc1ccccc1N1CCOCC1 | i | i | i | 48
O=C(C1CC(c2ccccc2O)=NO1)N1CCc2ccccc2C1 (configuration not stated) | i | i | i | 47.3
Cc1ccc(-c2nnn(CC(=O)N(CC3CCCO3)C(C(=O)NCC3CCCO3)c3ccc(F)cc3)n2)o1 (configuration not stated) | i | i | i | 41.6
Cc1ccc(C)c(OCC(O)CN2CCN(CCN3C(=O)c4cccc5cccc(c45)C3=O)CC2)c1 (configuration not stated) | nt | i | nt | i
Cc1ccc(C)c(NC(=O)Cc2nc(CCl)cs2)c1 | nt | i | nt | i
CCN(CCNC(=O)Nc1ccc(Cl)cc1)c1ccccc1 | 85.6 | i | i | i
Cc1ccc(CNc2nc3ccccc3n3nnnc23)cc1 | nt | i | nt | i
Cc1ccc(-c2nn(C)c(=O)c3ccccc23)cc1S(=O)(=O)N1CCCC1 | i | i | i | i
CCCOc1ccc(C2C(C(=O)c3ccco3)=C(O)C(=O)N2CCN2CCOCC2)cc1OC (configuration not stated) | nt | i | nt | 47
CCN1CCN(C(=O)c2ccc(COc3ccc(Cl)cc3)o2)CC1 | i | i | i | 42
O=C(NC(=O)c1ccccc1)OCC(F)(F)F | i | i | i | i
CC[n+]1c(-c2ccc(C)cc2)csc1Nc1c(C)n(C)n(-c2ccccc2)c1=O | nt | i | nt | 30
SMILES | sEH inh | SDO1 yeast rescue | sEH act | Measles CPE
Cc1ccc(-n2c(SCC(=O)N3CC(=O)Nc4ccccc43)nc3ccccc3c2=O)cc1 | nt | i | nt | 33
O=C(NC1CCCC1)C(c1ccncc1)N(Cc1ccccc1)C(=O)Cc1cccs1 (configuration not stated) | i | i | i | i
Clc1ccc2[nH]c3c(NCCCN4CCOCC4)ncnc3c2c1 | nt | i | nt | 44
COc1ccc(C(=O)/C=C/c2ccc(N3CCCCC3)c([N+](=O)[O-])c2)c(OC)c1 | nt | i | nt | 50
O=C(COC(=O)c1cc(Br)ccc1Cl)NC(=O)NCc1ccccc1 | nt | i | nt | i
CCOC(=O)CSc1n[nH]c(NC(=O)c2ccccc2)n1 | i | i | i | 53
O=C(CSc1nc2ccccc2c(=O)[nH]1)N1CCN(S(=O)(=O)c2ccccc2)CC1 | nt | i | nt | i
CCC(C)OC(=O)C1=C(C)NC2=C(C(=O)C(C(=O)OC)C(C)C2)C1c1ccc(N(C)C)cc1 (configuration not stated) | i | i | i | 58
O=S(=O)(Nc1cccnc1Cl)c1ccc2c(c1)OCCO2 | nt | i | nt | 33
COc1cc(C)c(Br)cc1S(=O)(=O)N1CCCC1 | i | i | i | 30
Cc1occc1C(=O)NC1CCCCCCC1 | nt | i | nt | 27.6
CCOC(=O)Cn1c(C(C)=O)nc2ccccc21 | nt | i | nt | i
Cc1noc(C)c1CSc1nc2sc3c(c2c(=O)n1C)CCCC3 | i | i | i | 96
Cc1cccc(-c2nc(C#N)c(NC3CCCCC3)o2)c1 | i | i | i | 43.1
COCCN1C(=O)N(c2cccc(C)c2)C(=O)C1CC(=O)Nc1ccc(F)cc1 (configuration not stated) | i | i | i | i
CC(=O)Nc1ccc(C(=O)c2ccccc2)cc1 | nt | i | nt | i
Cc1c(NC(=O)/C(C#N)=C/c2cccs2)c(=O)n(-c2ccccc2)n1C | nt | i | nt | i
O=C(NCCc1ccccc1)C1CCCN1C(=O)Nc1ccc(F)cc1 (configuration not stated) | nt | i | nt | 29
